Laboratory results as given in PubChem BioAssay.
The other results are listed elsewhere or left out. The source made the active and inactive calls. Rule as the data show it, unless noted: active = activity above about 50%; inactive = the rest.

Experiments:
[1] = NFkB reporter suppression in cystic fibrosis bronchial cells – cell-based, uHTS hits, panel, cytotoxicity readout, dose response (AID 624344); conditions: CF bronchial epithelial cells, PAF-induced NFkB reporter inhibition, with PAF, run 1; at 79 µM (top of the series) unless noted
[2] = as above; conditions: CF bronchial epithelial cells, PAF-induced NFkB reporter inhibition, with PAF, run 2; at 79 µM (top of the series) unless noted
[3] = target: Tumor necrosis factor receptor superfamily member 10B (Homo sapiens) (UniProt O14763); assay: viability loss of caspase-8 NB7 cells with TRAIL – with/without TRAIL, luminescence panel, confirmation (AID 651596); conditions: NB7 neuroblastoma + caspase-8, TRAIL sensitization, NB7 Caspase-8, with TRAIL, mean of runs, at 10 µM, stronger effect = higher value
[4] = as above; conditions: NB7 neuroblastoma + caspase-8, without TRAIL, NB7 Caspase-8, without TRAIL, mean of runs, at 10 µM
[5] = HIF-2a driven luciferase blockers, single dose – luminescence, 786-0 RCC cells, confirmation (AID 651580;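 active = mean inhibition across four replicates of at least 40 percent at the single tested concentration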); conditions: HIF-2a luciferase reporter luminescence, overnight, at 18.8 µM, stronger effect = higher value
[6] = HIF-1a luciferase reporter signal reduction – MiaPaCa-2 cells, single concentration, counter-screen for HIF-2a inhibitor project, confirmation (AID 651589;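 active = mean inhibition of the reporter signal across four replicates at the single tested dose of 50% or more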); conditions: MiaPaCa-2 HIF-1a luciferase reporter, desferoxamine, overnight; at 18.8 µM; stronger effect = higher value

Chain of Tumor necrosis factor receptor superfamily member 10B (Homo sapiens) (O14763 whole entry, looked up): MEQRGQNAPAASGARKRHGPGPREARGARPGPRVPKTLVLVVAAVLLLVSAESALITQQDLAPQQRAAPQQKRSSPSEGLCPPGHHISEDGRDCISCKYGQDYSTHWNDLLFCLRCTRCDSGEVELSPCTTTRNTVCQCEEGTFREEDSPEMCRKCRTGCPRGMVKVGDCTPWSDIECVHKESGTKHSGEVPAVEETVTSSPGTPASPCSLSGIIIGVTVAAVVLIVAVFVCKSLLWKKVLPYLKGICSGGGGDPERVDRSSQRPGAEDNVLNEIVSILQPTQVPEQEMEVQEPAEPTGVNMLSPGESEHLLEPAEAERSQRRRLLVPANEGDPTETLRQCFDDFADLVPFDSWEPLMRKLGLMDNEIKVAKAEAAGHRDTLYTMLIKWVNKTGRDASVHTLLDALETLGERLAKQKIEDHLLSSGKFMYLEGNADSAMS

What does the source list for `Clc1ccc(Cn2ncc3c(N4CCN(c5ccccc5)CC4)ncnc32)cc1`?
inhibition [1]: 109%; inhibition [2]: 94.9%; activity [3]: 69.5%; activity [4]: 66.8%

With `CCCSC(=S)NC1CCS(=O)(=O)C1` (stereo not given) as the compound, how does the inhibition [5] read?
Its inhibition is 14.6% (inactive).

What about the inhibition [6] of the same compound?
The inhibition was 68.5% (active).

With `O=C(Nc1ccccc1)c1nnsc1S(=O)(=O)c1ccc(Cl)cc1` as the compound, how does the inhibition [5] read?
Its inhibition is 47.1% (active).

What about the inhibition [6] of the same compound?
The inhibition was -5.15% (inactive).

Which results are given for `N#CC(C#N)=C1SC(=Nc2ccccc2)C(=Nc2ccccc2)N1c1ccccc1`?
inhibition [1]: 98.5%; inhibition [2]: 99.1%; activity [3]: 92.6%; activity [4]: 83.6%

Which results are given for `O=C(CN1CCN(C2CCS(=O)(=O)C2)CC1)N1N=C(c2ccc(Cl)cc2)CC1c1ccco1` (stereo not given)?
inhibition [5]: -11% (inactive); inhibition [6]: 74.8% (active)

Which inhibition [1] does the source give for `COc1ccc(OC)c(N(CCN2C(=O)c3ccccc3C2=O)C(=O)CCl)c1` here?
The inhibition was 106%.

And the inhibition [2]?
The inhibition was 101%.

And the activity [3]?
The activity was 98.7%.

And the activity [4]?
Its activity is 97.6%.

Which inhibition [5] does the source give for `Cc1cccc(C(=O)Nc2ccc(CC(=O)O)cc2)c1` here?
The inhibition was 53% (active).

And the inhibition [6]?
Its inhibition is 44.8% (inactive).

Which activity [3] does the source give for `CC(/C=N/NC(=O)c1cccs1)=C\c1ccccc1` here?
The activity was 61.9%.

For `O=C(Nc1ccc(N2CCOCC2)cc1)c1cnccn1`, which activity [3] is on record?
Its activity is 84.4%.

What about the activity [4] of the same compound?
The activity was 82.8%.

For `Cc1ccc(-c2ccccc2NC(=O)CCl)o1`, which activity [3] is on record?
The activity was 47.4%.

What about the activity [4] of the same compound?
Its activity is 64.3%.

For `O=C(CCl)N(Cc1cccc([N+](=O)[O-])c1)c1cccc(Cl)c1`, which inhibition [5] is on record?
The inhibition was 62.8% (active).

What about the inhibition [6] of the same compound?
The inhibition was 107% (active).

And the activity [3]?
The activity was 99.1%.

What about the activity [4] of the same compound?
Its activity is 99.6%.

What does the source list for `O=C(Nc1ccc2[nH]ccc2c1)c1ccc(F)cc1`?
activity [3]: 89.7%; activity [4]: 87%

What does the source list for `COc1ccc(CC(N)c2csc(NC(=O)Nc3ccc(C(C)C)cc3)n2)cc1` (stereo not given)?
inhibition [5]: 3.55% (inactive); inhibition [6]: 101% (active); activity [3]: 82.5%; activity [4]: 97.2%

With `O=C(CN1C(=O)c2ccccc2S1(=O)=O)c1ccc(Cl)cc1Cl` as the compound, how does the activity [3] read?
Its activity is 64.3%.

With `CCCc1[nH]nc2c1C(C1CC=CCC1)C(C#N)=C(N)O2` (stereo not given) as the compound, how does the inhibition [5] read?
The inhibition was 8.58% (inactive).

What about the inhibition [6] of the same compound?
The inhibition was 39.6% (inactive).

With `COc1ccc(-c2oc3ncnc(NCCCO)c3c2-c2ccc(OC)cc2)cc1` as the compound, how does the inhibition [5] read?
Its inhibition is 37.9% (inactive).

What about the inhibition [6] of the same compound?
The inhibition was 82.4% (active).

Which results are given for `N/C(=N\OC(=O)COc1ccc(Cl)cc1Cl)c1ccccn1`?
activity [3]: 37%; activity [4]: 52.3%

What does the source list for `CCN(c1ccccc1)S(=O)(=O)c1ccc(OC)c(NC(=O)c2cc(F)c(F)c(F)c2F)c1`?
activity [3]: 63.3%; activity [4]: 87.5%

Which results are given for `Cc1ccccc1/C(N)=N/OC(=O)/C=C/c1ccccc1`?
activity [3]: 98.7%; activity [4]: 97.3%

What does the source list for `CCOC(=O)c1nnn2c1nc(Nc1cccc(C(F)(F)F)c1)c1ccccc12`?
activity [3]: 8.35%; activity [4]: 52.4%

Which activity [3] does the source give for `Cc1nc(SCCC(=O)O)c2cc(-c3ccccc3)sc2n1` here?
Its activity is 59%.

With `Cc1cc(-c2n[nH]c(=S)n2/N=C/C(Br)=C/c2ccccc2)n[nH]1` as the compound, how does the inhibition [5] read?
Its inhibition is 22.8% (inactive).

What about the inhibition [6] of the same compound?
The inhibition was 105% (active).

With `CCOc1cc(/C=C(/C#N)c2ccc(Cl)cc2)cc(Cl)c1OCC(=O)O` as the compound, how does the inhibition [5] read?
The inhibition was 98.1% (active).

And the inhibition [6]?
Its inhibition is 91.2% (active).

Which results are given for `O=C(COc1ccc2ccccc2c1)Nc1nccs1`?
activity [3]: 58%; activity [4]: 55.8%

Which results are given for `O=C1c2cccc3c([N+](=O)[O-])ccc(c23)C(=O)N1c1ccccn1`?
activity [3]: 91.4%; activity [4]: 99.4%

Which activity [3] does the source give for `O=C(/C=C/c1ccc(F)cc1)NC(=S)Nc1ccccc1C(=O)NC1CCCCC1` here?
The activity was -1.65%.

What about the activity [4] of the same compound?
The activity was -0.275%.

Which results are given for `O=C1C=C(c2ccc(Cl)cc2)C(=O)N1Nc1ccccc1`?
inhibition [5]: 95.2% (active); inhibition [6]: 41% (inactive)

With `COC(=O)CCNc1ccc2c(c1)OCCO2` as the compound, how does the inhibition [5] read?
Its inhibition is 50.7% (active).

What about the inhibition [6] of the same compound?
The inhibition was 56.6% (active).

For `COc1ccc(C(=O)/C=C/c2ccc(-c3ccccc3)cc2)cc1CSCC(=O)O`, which inhibition [5] is on record?
The inhibition was -10.7% (inactive).

What about the inhibition [6] of the same compound?
The inhibition was 62.4% (active).

With `CC[C@@H](C)[C@H](NC(=O)CCc1c(C)c2cc3c4c(oc3c(C)c2oc1=O)CCCC4)C(=O)O` as the compound, how does the inhibition [5] read?
Its inhibition is 68.5% (active).

What about the inhibition [6] of the same compound?
The inhibition was 44.4% (inactive).

For `c1ccc2[nH]c(-c3ccc4c(c3)OCO4)nc2c1`, which activity [3] is on record?
Its activity is 77.4%.

And the activity [4]?
Its activity is 79.3%.

What does the source list for `COCC(C)n1c(C)cc(C(=O)COc2ccc(C)nc2[N+](=O)[O-])c1C` (stereo not given)?
inhibition [5]: 55% (active); inhibition [6]: 41.4% (inactive)

Which activity [3] does the source give for `Cc1ccc(NC(=O)CSc2ccc(-c3ccc4c(c3)OCO4)nn2)cc1F` here?
The activity was 39%.

What about the activity [4] of the same compound?
The activity was 44.9%.

With `CS(=O)(=O)N(Cc1ccc(Cl)cc1)c1ccc(C(=O)NCCSCc2ccco2)cc1` as the compound, how does the inhibition [5] read?
Its inhibition is -0.82% (inactive).

What about the inhibition [6] of the same compound?
Its inhibition is 45.5% (inactive).

Which activity [3] does the source give for `O=[N+]([O-])c1ccc(Sc2ccncn2)c([N+](=O)[O-])c1` here?
Its activity is 16.8%.

And the activity [4]?
The activity was 65.8%.

What does the source list for `CCOC(=O)C(=Cc1ccccc1OC)C(=O)OCC`?
inhibition [5]: 57.5% (active); inhibition [6]: 75.7% (active)

For `COc1cc(C2Nc3ccccc3C(=O)N2c2ccc3c(c2)OCCO3)ccc1OCC(C)C` (stereo not given), which activity [3] is on record?
Its activity is 64.9%.

What about the activity [4] of the same compound?
Its activity is 63.5%.

Which activity [3] does the source give for `COC(=O)C12OCC34C(CC5C(C)=C(O)C(=O)CC5(C)C3C(O)C1O)OC(=O)C(OC(=O)C=C(C)C)C24` (stereo not given) here?
Its activity is 91%.

What about the activity [4] of the same compound?
Its activity is 96.2%.

With `O=c1[nH]c(/C=C/c2ccccc2F)nc2ccccc12` as the compound, how does the activity [3] read?
Its activity is 86.9%.

And the activity [4]?
The activity was 86.8%.

With `Cc1ccccc1C(CC(=O)c1cccs1)C(C#N)C#N` (stereo not given) as the compound, how does the inhibition [5] read?
The inhibition was 28.4% (inactive).

And the inhibition [6]?
Its inhibition is 100% (active).

With `CN(C)CCNC(=O)c1cccc(-c2cnc3c(NC=O)cc(-c4cccc(C(F)(F)F)c4)cn23)c1` as the compound, how does the inhibition [5] read?
The inhibition was 8.84% (inactive).

What about the inhibition [6] of the same compound?
Its inhibition is 106% (active).

What about the activity [3] of the same compound?
The activity was 46.6%.

And the activity [4]?
Its activity is 90.8%.

For `C=C1C(=O)c2sccc2C(c2ccc(OC)c(OC)c2)C1COC(C)=O` (stereo not given), which activity [3] is on record?
Its activity is 98.2%.

And the activity [4]?
The activity was 99.2%.

With `Cc1cccc2sc(NNC(=O)c3cc(-c4cccs4)nc4ccccc34)nc12` as the compound, how does the activity [3] read?
The activity was 25.2%.

What about the activity [4] of the same compound?
The activity was 26.2%.
